Bioassay records deposited in PubChem by National Center for Advancing Translational Sciences (NCATS).
In the library only some 6.2% were active in any assay of this set; here they are far more common.
HT1080 IDH1KD tx: qHTS for induction of synthetic lethality in tumor cells producing 2HG: qHTS for the HT-1080-IDH1KD cell line; 2% of 360,000 active; HT-1080 IDH1 knockdown viability, ATP luminescence, 48 h; Potency, µM (highest dose often 46.1 µM), without a hit: top-dose activity, negative = toxicity, most hits filed as cytotoxic; AID 686971, 2013;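 also: 0% = DMSO wells and -100% = cell-free medium wells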
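Cytotoxicity counter-line: IDH1KD HT-1080, 48 h, CellTiter-Glo. Curves classed by r2, magnitude and activity.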
KB-3-1 tox: qHTS assay for MDR1-selective chemotherapeutics: Primary screen using the parental adenocarcinoma cell KB-3-1; KB-3-1 viability, CellTiter-Glo ATP luminescence, 72 h; Potency, µM (series often up to 46.1 µM), hits mostly cytotoxic; 1.4% of 400,000 active; AID 1347075, 2019; also: % is scaled to controls: 0 for no effect and ±100 for the full control effect; nearly all actives have a fitted effect of over 60% in size
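Parental KB-3-1 adenocarcinoma cells in phenol-red-free DMEM with 10% FBS were pin-treated with compounds at several concentrations, incubated 72 h at 37 °C, and viability read by CellTiter-Glo luminescence; concentration-effect curves were fitted after normalization.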
S2 tox: Viability Counterscreen for Primary qHTS for Inhibitors of ATXN expression; S2 cells (HEK-293 line with an ATXN2-luciferase reporter) viability, CellTiter-Fluor protease fluorescence, 24 h; Potency, µM (doses to about 56.7 µM), usual class: cytotoxic; 0.49% of 400,000 active; AID 651635, 2014; also: nearly all actives have a fitted effect of over 40% in size
KB-V1 MDR tox: qHTS assay for MDR1-selective chemotherapeutics: Primary screen using the drug-selected MDR subline cells KB-V1; KB-V1 MDR cells viability, CellTiter-Glo, 72 h; Potency, µM (highest dose often 46.1 µM), actives largely listed as cytotoxic; 3.4% of 400,000 active; also: % is scaled to controls: 0 for no effect and ±100 for the full control effect; nearly all actives have a fitted effect of over 60% in size
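qHTS viability screen in drug-selected KB-V1 MDR cells: 72 h compound treatment at 37 degrees C, ATP luminescence end point.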
ATXN2 expr inh: Primary qHTS for Inhibitors of ATXN expression; AID 1745845, 2022; HEK-293 ATXN2-luciferase reporter, luminescence, 24 h; 0.72% of 360,000 active; Potency, µM (titrated, usually from 57 µM), inactives show at the highest dose activity change, negative = inhibition, actives largely listed as inhibitors; also: % is scaled to controls: 0 for no effect and ±100 for the full control effect; nearly all actives have a fitted effect of over 55% in size
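qHTS (up to 57 uM final) was run with 24 h compound exposure of reporter cells at 37 °C. Each well was multiplexed: SteadyGlo luminescence measured ATXN2-luciferase expression after a fluorogenic Gly-Phe-AFC viability readout (25 uM final).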
HT1080-NT tox: qHTS for induction of synthetic lethality in tumor cells producing 2HG: qHTS for the HT-1080-NT fibrosarcoma cell line; 1.6% of 360,000 active; Potency, µM (doses to about 46.1 µM), without a hit: at the top dose activity, negative = less viability, actives largely listed as cytotoxic; HT-1080-NT fibrosarcoma viability, CellTiter-Glo ATP luminescence, 48 h;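 also: NT is the 2HG producing partner of a matched IDH1 knockdown line; 0% = DMSO-treated cells and -100% = media-only wells without cells; nearly all actives have a fitted effect of over 55% in size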
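Fibrosarcoma NT cells, 750 per well in 5% FBS RPMI, were exposed to compound for 48 hours. Viability: CellTiter-Glo luminescence.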
An asterisk follows results filed as active; i = inactive; ? = inconclusive; . = no result given; [ ] = remark or other dose. Calls follow the shape of the dose curve; as a rule, active = well fitted curve in the direction sought with a large enough effect; inconclusive = small, poorly fitted or top-dose-only effect, or another doubt; inactive = no such curve, though single readings can be large; an effect the other way counts as inactive or inconclusive. Potency is read from the fitted curve at half-maximal effect.

SMILES	HT1080 IDH1KD tx	KB-3-1 tox	S2 tox	KB-V1 MDR tox	ATXN2 expr inh	HT1080-NT tox
O=C1C(Cl)=C(NCc2ccco2)C(=O)c2ccccc21	16µM*	?	?	?	-13%	?
COCCNC(=O)c1c[nH]c2ccc(S(=O)(=O)N3CCc4ccccc43)cc2c1=O	2.3µM*	?	i	i	.	2.3µM*
Cc1cc(C(=O)N/N=C/c2ccc(C)s2)n[nH]1	10%	i	i	i	29%	1%
COC(=O)c1sc2ccccc2c1-n1cccc1C(=O)C(=O)Nc1ccc(C)cc1	-6%[9.24 µM]	?	i	9.2µM*	1%	-6%
CC12c3ccccc3C(c3ccccc31)C1C(=O)N(c3ccncc3)C(=O)C12 (centres undefined)	-23%	i	i	i	-8%	-17%
O=C(NC(=S)Nc1ccc(CN2CCCCC2)cc1)c1cccc(OCc2ccccc2)c1	21µM*	i	i	?	.	?
CC1(C)Cc2cccc(OCC(=O)NCc3ccc(F)cc3)c2O1	-4%	i	i	15µM*	-3%	-3%
COc1cccc2cc(S(=O)(=O)c3ccc(F)c(C)c3)c(=O)oc12	.	i	i	i	-4%	.
COc1ccc(OC)c(C2=NOC(C(=O)NCc3ccco3)C2)c1 (centres undefined)	?	?	i	16µM*	-20%	-19%
CN1CCN(c2nc(-c3ccccc3)c3cc(Cl)ccc3n2)CC1	-24%	?	i	?	-15%	?
Cc1nc2ccccn2c1-c1csc(Nc2cccc(O)c2)n1	1.5µM*	?	?	10µM*	-8%	1.6µM*
Cn1cc(/C=N/n2cnc3scc(-c4ccc(Cl)cc4)c3c2=O)c2ccccc21	0.46µM*	?	?	?	-17%	?
Cc1c(CCC(=O)NCCc2ccccc2)c(=O)oc2c(C)c(O)ccc12	.	i	i	i	9%	.
Cc1ccc2cc(CN(CCN3CCCC3)C(=O)Nc3ccc(F)cc3)c(=O)[nH]c2c1C	?	i	?	i	-22%	23µM*
Brc1ccc2nc(-c3ccco3)c(Cc3ccccc3)n2c1	?	i	?	i	3%	?
CNC(=O)[C@@H]1C[C@@H](NCc2cccc(Oc3ccccc3)c2)CN1C(C)C	.	.	i	.	.	.
CCOc1cc(-c2nc(-c3ccc(-c4ccccc4)nc3OCC)no2)cc(OCC)c1OCC	.	i	.	i	.	.
O=C(Nc1cnc(N2CCN(c3ccccc3)CC2)c(C(=O)O)c1)c1cccs1	.	i	i	?	5%	.
Nc1nc(N)c2cc(Sc3cccc(C(F)(F)F)c3)ccc2n1	5.8µM*	?	?	?	.	5.8µM*
CCOC(=O)[C@]12Cc3c(cc(OC)c(OC)c3OC)[C@H]1N(Cc1ccccc1)C(=O)c1cc(F)c(F)cc12	?	?	?	?	-16%	?
CCOc1ccccc1NC(=O)c1c(NC(=O)C(C)Oc2ccc(Cl)cc2)sc2c1CCCCC2 (centres undefined)	.	i	i	i	-10%	.
COc1ccc(N(C)C(=O)c2ccc3nc(-c4ccccc4)c(-c4ccccc4)nc3c2)cc1	-19%	?	i	21µM*	-6%	-24%
COc1ccccc1Nc1cc(C(=O)NC2CCC(C)CC2)c2ccccc2n1 (centres undefined)	.	i	i	i	13%	.
COC(=O)c1ccc(CSc2nnc(-c3c[nH]c4ccccc34)n2-c2ccccc2)cc1	-22%	?	i	i	-17%	-2%
O=C(CS)Nc1ccccc1	.	.	i	.	19%	.
SMILES	HT1080 IDH1KD tx	KB-3-1 tox	S2 tox	KB-V1 MDR tox	ATXN2 expr inh	HT1080-NT tox
C/C(=N\NC(=S)NC1CCCCC1)c1ccc(O)cc1	-8%	16µM*	i	?	-9%	-19%
CC(C)C[C@@H](CN1CCC[C@@H]1CN1C(=O)C(=O)NC[C@@H]1Cc1ccccc1)N1C[C@H](Cc2ccccc2)N(CC2CCCCC2)C(=O)C1=O	-30%	?	22µM*	?	?	-23%
Cc1cc(=O)oc2cc(OCC(=O)N3c4ccccc4CC3C)ccc12 (centres undefined)	2.6µM*	2.9µM*	?	2.6µM*	7%	2.6µM*
O[C@@H]1C[C@H](c2ccc(Cl)cc2)N(CC2CCCCC2)C[C@H]1n1cc(C2CC2)nn1	4%	i	i	i	11%	5%
Cc1[nH]c2ccccc2c1CCNCc1ccc(C=CC(=O)NO)cc1	.	.	.	.	120%	.
C(=N\Nc1nc2ccccc2[nH]1)/c1ccc2ncccc2c1	0.73µM*	1µM*	i	?	?	0.65µM*
Cc1[nH]c2ccccc2c1/C=C/C(=O)c1ccncc1	-1%	i	.	i	-19%	-3%
CCOC(=O)c1sc(NC(=O)c2cc(-c3ccccc3C)nc3ccccc23)c(C#N)c1C	?	8.2µM*	?	?	0%	?
Cc1ccc(/C=N/Nc2cn[nH]c(=O)n2)o1	2%	i	i	i	24%	7%
O=c1c2cc3c(cc2n(Cc2ccc(Cl)cc2)c(=O)n1Cc1nc(-c2ccccc2)no1)OCO3	.	i	i	i	-9%	.
COc1ccc(C2Nc3ccccc3C(=O)N2NC(C)=O)cc1OC (centres undefined)	6%	i	?	i	-1%	4%
CCSc1nsc(NC(=O)Nc2ccccc2F)n1	-29%	?	?	16µM*	38%	?
COc1cc(-c2n[nH]c(=S)n2-c2cccc(C(F)(F)F)c2)cc(OC)c1OC	9%	i	i	23µM*	2%	9%
COC(=O)c1cnc(Oc2ccc(NC(=O)NC(=O)c3c(F)cccc3F)cc2)cc1C(F)(F)F	1%	i	i	i	19%	6%
O=C(CCl)Nc1ccc2c(c1)OCO2	18µM*	15µM*	.	?	-16%	9.2µM*
Cc1ccc(S(=O)(=O)NCc2ccccc2)cc1C(=O)N1CCCCC1	3%	i	i	i	-10%	16%
S=C(NCCC(c1ccccc1)c1ccccc1)Nc1cccc(Cl)c1	?	i	i	?	?	?
COc1cc(OC)c(/C=C/c2ccc3ccccc3n2)c(OC)c1	.	0.52µM*	.	i	.	.
CCOC(=O)c1cc(S(=O)(=O)N2CCN(c3ccc(OC)cc3)CC2)[nH]n1	.	i	i	i	-3%	.
Clc1ccc2oc(-c3ccccc3)cc(=NCCCN3CCOCC3)c2c1	?	?	.	21µM*	8%	?
